Assay results reported in the supplement of paper PMC8728848.
About 410 targets per protein were measured; listed, in parts, are those with the strongest signals and a random draw of the rest.

Tests used:
Experiment in all cases: glycan array binding signal (z-score within array); higher = stronger binding
Settings in all cases: glycan notation: IUPAC condensed, linker removed
[1] = target: Fuc(a1-2)Gal(b1-3)GlcNAc(b1-3)Gal(b1-4)Glc
Procedure, shortened: (§1)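 Columns mapping to the same glycan were averaged after glycan names were converted to IUPAC-condensed notation. The data come from 3228 arrays in the Consortium for Functional Glycomics database, limited to those with an available protein sequence. Binding is reported as a within-array Z-score averaged across arrays of one protein sequence and across linkers.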

[2] = target: Fuc(a1-2)Gal(b1-3)GlcNAc6S
Procedure, shortened: as §1

[3] = target: Fuc(a1-2)Gal(b1-3)[Fuc(a1-4)]GlcNAc(b1-2)Man(a1-3)[Fuc(a1-2)Gal(b1-3)[Fuc(a1-4)]GlcNAc(b1-2)Man(a1-6)]Man(b1-4)GlcNAc(b1-4)[Fuc(a1-6)]GlcNAc(b1-4)[Fuc(a1-6)]GlcNAc
Procedure, shortened: as §1

[4] = target: Fuc(a1-2)Gal(b1-4)GlcNAc(b1-2)Man
Procedure, shortened: as §1

[5] = target: Fuc(a1-2)Gal(b1-4)GlcNAc(b1-3)[Fuc(a1-2)Gal(b1-4)GlcNAc(b1-6)]GalNAc
Procedure, shortened: as §1

[6] = target: Fuc(a1-2)Gal(b1-4)GlcNAc(b1-6)GalNAc
Procedure, shortened: as §1

[7] = target: Fuc(a1-2)Gal(b1-4)[Fuc(a1-3)]GlcNAc(b1-3)Gal(b1-4)[Fuc(a1-3)]GlcNAc(b1-3)Gal(b1-4)[Fuc(a1-3)]GlcNAc
Procedure, shortened: as §1

Fuc(a1-2)Gal6S(b1-4)Glc = target: Fuc(a1-2)Gal6S(b1-4)Glc
Procedure, shortened: as §1

[8] = target: Fuc(a1-2)[Gal(a1-3)]Gal(b1-4)GlcNAc(b1-3)[Fuc(a1-2)[Gal(a1-3)]Gal(b1-4)GlcNAc(b1-6)]GalNAc
Procedure, shortened: as §1

[9] = target: Fuc(a1-2)[Gal(a1-3)]Gal(b1-4)[Fuc(a1-3)]GlcNAc(b1-3)GalNAc
Procedure, shortened: as §1

[10] = target: Fuc(a1-2)[GalNAc(a1-3)]Gal
Procedure, shortened: as §1

[11] = target: Fuc(a1-2)[GalNAc(a1-3)]Gal(b1-3)GlcNAc(b1-3)GalNAc
Procedure, shortened: as §1

[12] = target: Fuc(a1-2)[GalNAc(a1-3)]Gal(b1-4)[Fuc(a1-3)]GlcNAc(b1-3)GalNAc
Procedure, shortened: as §1

[13] = target: Fuc(a1-3)[GalNAc(b1-4)]GlcNAc
Procedure, shortened: as §1

[14] = target: Gal(a1-3)Gal(b1-4)GlcNAc(b1-2)Man
Procedure, shortened: as §1

[15] = target: Gal(a1-3)Gal(b1-4)GlcNAc(b1-2)Man(a1-3)[Gal(a1-3)Gal(b1-4)GlcNAc(b1-2)Man(a1-6)]Man(b1-4)GlcNAc(b1-4)GlcNAc
Procedure, shortened: as §1

Gal(a1-4)Gal(b1-4)Glc = target: Gal(a1-4)Gal(b1-4)Glc
Procedure, shortened: as §1

Gal(b1-3)Gal = target: Gal(b1-3)Gal
Procedure, shortened: as §1

[16] = target: Gal(b1-3)GalNAc(b1-4)Gal(b1-4)Glc
Procedure, shortened: as §1

Gal(b1-3)GlcNAc(b1-2)Man = target: Gal(b1-3)GlcNAc(b1-2)Man
Procedure, shortened: as §1

[17] = target: Gal(b1-3)GlcNAc(b1-3)GalNAc
Procedure, shortened: as §1

[18] = target: Gal(b1-3)[Fuc(a1-4)]GlcNAc(b1-6)GalNAc
Procedure, shortened: as §1

Gal(b1-4)Gal = target: Gal(b1-4)Gal
Procedure, shortened: as §1

[19] = target: Gal(b1-4)GlcNAc(b1-2)Man(a1-6)[Man(a1-3)]Man(b1-4)GlcNAc(b1-4)GlcNAc
Procedure, shortened: as §1

[20] = target: Gal(b1-4)GlcNAc(b1-3)Gal(b1-3)GalNAc
Procedure, shortened: as §1

[21] = target: Gal3S(b1-4)[Fuc(a1-3)]Glc6S
Procedure, shortened: as §1

Gal3S6S(b1-4)GlcNAc = target: Gal3S6S(b1-4)GlcNAc
Procedure, shortened: as §1

Gal3S6S(b1-4)GlcNAc6S = target: Gal3S6S(b1-4)GlcNAc6S
Procedure, shortened: as §1

Gal6S(b1-4)GlcNAc6S = target: Gal6S(b1-4)GlcNAc6S
Procedure, shortened: as §1

GalNAc(a1-3)Gal = target: GalNAc(a1-3)Gal
Procedure, shortened: as §1

B1: TAL6-6LysM (Trichoderma atroviride) (protein)
chain: AASKLGVPQPAQRDQVNCQLYAVQPNDNCIDISSKNNITYAQLLSWNPSLSSTCSNLASLNSSSICVSNPKGTFSISSNTVGATDIATTTAPVPSPTLDQTTSRCAKYYQVSDGDDCSHLTAQFAITLKDFIFLNSEVWQNCTNLELGYYYCVEPVGYISTYPGYLPTATTKPFNQTSATSLPYDGDPWARFSSNSSVIPIANGTRVDCYSYVYVKNLTENLFADCWNMASMYEITREELVLWNPSLGNDGSSGSNLSGAEASQVASSIAIPTTAPSSITTNLYTYPCTVAANISYCVALVSSTGALPTNTAPPGPHASGEISNCTAWFAPEAYDTCKSILDIFEMSFANFYKMNPSVGPDCSGLAVGTNYCVSTYPNGEDPNDDWDGDDSIPSISPTGIITPTPTQSGMVSNCNKFYDVHSNDGCSAIASSQHVDLSSLYKWNPAIKTDCSGLQASVYVCIGILTTSMSTTSKLPTTTSKPSTTSKPPTGITTPTPTQSGMVKNCNKFYDVHSGDGCSAIASSQKVNLSSFYLWNPAVKTDCSGLQASVFVCIGTLTTSMSTTTSKLPTTTSKPSTTSKPPTGIITPTPTQNGMVKNCNKFYDVHSGDGCSAIASSQKVNLSSFYLWNPAVKTDCSGLQASVFVCVGTATTTTAAGITTPTPTQSGMVSGCNKFYDVHAGDGCSAIASSQKIALSSLYKWNPAVKTDCSGLQASVYICIGVGNAAAARVTGAAASFLEQKLISEEDLNSAVDHHHHHH
- glycan array binding signal (z-score) [1]: -0.234
- glycan array binding signal (z-score) [2]: 0.906
- glycan array binding signal (z-score) [3]: 0.449
- glycan array binding signal (z-score) [4]: -0.377
- glycan array binding signal (z-score) [5]: -0.205
- glycan array binding signal (z-score) [6]: 3.12
- glycan array binding signal (z-score) [7]: 2.68
- glycan array binding signal (z-score) (Fuc(a1-2)Gal6S(b1-4)Glc): -0.385
- glycan array binding signal (z-score) [8]: -0.724
- glycan array binding signal (z-score) [9]: 0.955
- glycan array binding signal (z-score) [10]: -0.757
- glycan array binding signal (z-score) [11]: 0.204
- glycan array binding signal (z-score) [12]: -0.108
- glycan array binding signal (z-score) [13]: 2.99
- glycan array binding signal (z-score) [14]: 0.538
- glycan array binding signal (z-score) [15]: 0.08
- glycan array binding signal (z-score) (Gal(a1-4)Gal(b1-4)Glc): 2.69
- glycan array binding signal (z-score) (Gal(b1-3)Gal): -0.192
- glycan array binding signal (z-score) [16]: -0.503
- glycan array binding signal (z-score) (Gal(b1-3)GlcNAc(b1-2)Man): 3.66
- glycan array binding signal (z-score) [17]: -0.729
- glycan array binding signal (z-score) [18]: 1.02
- glycan array binding signal (z-score) (Gal(b1-4)Gal): -0.397
- glycan array binding signal (z-score) [19]: 0.445
- glycan array binding signal (z-score) [20]: -0.573
- glycan array binding signal (z-score) [21]: 2.96
- glycan array binding signal (z-score) (Gal3S6S(b1-4)GlcNAc): 2.51
- glycan array binding signal (z-score) (Gal3S6S(b1-4)GlcNAc6S): 3
- glycan array binding signal (z-score) (Gal6S(b1-4)GlcNAc6S): -0.018
- glycan array binding signal (z-score) (GalNAc(a1-3)Gal): 2.44
